Source: PubChem BioAssay (Tox21)
Values joined by “and” are separate entries in the source; they are usually repeats but may differ in a detail not shown here. Equal values may be shown once. Results filed as inconclusive are left out. Where a call stands in place of a potency, no number is given. A structure can be active in one record and inactive in another. Active and inactive are the calls of the source. Unless noted, calls come from the whole dose curve; as a rule, active = well fitted curve in the direction sought with a large enough effect in the repeat runs; inconclusive = weak or mixed curves; inactive = no such curve, though single readings can be large; an effect the other way counts as inactive or inconclusive.

Legend:
[1] = qHTS assay to identify small molecule agonists of the hypoxia (HIF-1) signaling pathway - cell viability counter screen (AID 1224844; calls by dose curve; note: nearly all actives have a fitted effect of over 50% in size; note: potency is the fitted concentration of half-maximal effect)
Summary of the method: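 Multiplexed with the HRE beta-lactamase assay, this viability read used CellTiter-Glo luminescence (30 min, RT) on HRE-bla ME-180 cells treated 17 hrs with compounds in 0.5% dialyzed FBS medium.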

[2] = qHTS assay to identify small molecule agonists of H2AX (AID 1224845; active = well fitted activation curve with a large enough effect in the signal ratio in the repeat runs, not every such curve was filed as active; the % refers to the signal ratio)
Summary of the method: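 Wild-type CHO-K1 cells, plated overnight, exposed 3hr at 37C to 15 concentrations (0.76% DMSO final). Lysed, then HTRF anti-pH2AX (S139) cryptate and anti-H2AX-d2 antibodies, 24 hr room temperature; 665/620 nm emission read.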

[3] = qHTS assay to identify small molecule agonists of the hypoxia (HIF-1) signaling pathway (AID 1224846; active = well fitted activation curve with a large enough effect in the signal ratio in the repeat runs, not every such curve was filed as active; the % refers to the signal ratio)
Summary of the method: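 Hypoxia-pathway activation was scored as increased beta-lactamase from an HRE-controlled reporter in ME-180 cells; plated at 2,000 cells per well with 0.5% dialyzed FBS, they were exposed 17 hrs to compounds and then given CCF4-AM.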

[4] = qHTS assay to identify small molecule agonists of H2AX - cell viability counter screen (AID 1224847; calls by dose curve; note: top concentration of the series differs between compounds; nearly all actives have a fitted effect of over 30% in size)
Summary of the method: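 Quantitative HTS viability measurement: CHO-K1 wild-type cells in serum (10% FBS) medium, short 3 hr drug exposure at 37C with 0.76% DMSO, CellTiter-Glo luminescent detection.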

[5] = qHTS RealTime-Glo MT Cell Viability Assay in HepG2 cells - 24 hour (AID 1224867); note: nearly all actives have a fitted effect of over 50% in size
Summary of the method: (§1)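 HepG2 cells (600/well) were dispensed with RealTime-Glo reagents, incubated 5 h at 37 °C, then treated with compounds in DMSO for up to 40 h. Nonlytic NanoLuc luminescence reflecting viable cells was read at each stated time point.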

[6] = qHTS RealTime-Glo MT Cell Viability Assay in HEK293 cells - 32 hour (AID 1224868); note: nearly all actives have a fitted effect of over 50% in size; note: potency is the fitted concentration of half-maximal effect
Summary of the method: (§2)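 HEK293 cells seeded with NanoLuc/prosubstrate reagent, rested 5 h at 37 C, then dosed and kept at 37 C up to 40 h. Nonlytic real-time luminescence from viable cells read at 0, 8, 16, 24, 32 and 40 h.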

[7] = A CellTox Green Cytotoxicity Assay to monitor cytotoxicity in HEK293 cells - 0 hour (AID 1224869); note: nearly all actives have a fitted effect of over 50% in size
Summary of the method: (§3)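 Seeding of HEK293 cells together with cytotoxicity dye preceded a 5 h incubation at 37 C/5% CO2. Test compounds in DMSO were then added and fluorescence monitored across 40 h.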

[8] = qHTS RealTime-Glo MT Cell Viability Assay in HepG2 cells - 40 hour (AID 1224870); note: nearly all actives have a fitted effect of over 50% in size
Summary of the method: (§4)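 HepG2 cells (600/well) mixed with RealTime-Glo MT reagent, settled 5 h at 37 C/5% CO2 before compound addition. Nonlytic NanoLuc luminescence from viable-cell prosubstrate reduction read repeatedly during 40 h treatment at 37 C.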

[9] = A CellTox Green Cytotoxicity Assay to monitor cytotoxicity in HEK293 cells - 40 hour (AID 1224871); note: nearly all actives have a fitted effect of over 45% in size; note: potency is the fitted concentration of half-maximal effect
Summary of the method: as §3

[10] = qHTS RealTime-Glo MT Cell Viability Assay in HEK293 cells - 16 hour (AID 1224872)
Summary of the method: as §2

[11] = qHTS RealTime-Glo MT Cell Viability Assay in HepG2 cells - 8 hour (AID 1224873); note: nearly all actives have a fitted effect of over 55% in size
Summary of the method: as §4

[12] = qHTS RealTime-Glo MT Cell Viability Assay in HEK293 cells - 40 hour (AID 1224874); conditions: RealTime-Glo luminescence; max response: stronger effect = lower value; note: nearly all actives have a fitted effect of over 50% in size; note: potency is the fitted concentration of half-maximal effect
Summary of the method: (§5)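 Tox21 screen in HEK293 using RealTime-Glo MT chemistry, with cells and reagent co-dispensed. Luminescence proportional to viable cell number was captured at intervals during 40 h compound exposure at 37 C.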

[13] = A CellTox Green Cytotoxicity Assay to monitor cytotoxicity in HEK293 cells - 24 hour (AID 1224875); note: series mostly up to about 77 µM; nearly all actives have a fitted effect of over 45% in size
Summary of the method: as §3

[14] = A CellTox Green Cytotoxicity Assay to monitor cytotoxicity in HepG2 cells - 16 hour (AID 1224876); note: nearly all actives have a fitted effect of over 45% in size
Summary of the method: (§6)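 Nonlytic assay: viable cells exclude the dye, so fluorescence scales with cell death. HepG2 at 600 cells/well, compounds added after 5 h, signal read across 40 h.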

[15] = qHTS RealTime-Glo MT Cell Viability Assay in HepG2 cells - 32 hour (AID 1224877); note: nearly all actives have a fitted effect of over 55% in size
Summary of the method: as §1

[16] = A CellTox Green Cytotoxicity Assay to monitor cytotoxicity in HepG2 cells - 40 hour (AID 1224879); note: nearly all actives have a fitted effect of over 40% in size; note: potency is the fitted concentration of half-maximal effect
Summary of the method: as §6

[17] = qHTS RealTime-Glo MT Cell Viability Assay in HEK293 cells - 0 hour (AID 1224880); note: top concentration of the series differs between compounds; nearly all actives have a fitted effect of over 45% in size
Summary of the method: as §5

[18] = A CellTox Green Cytotoxicity Assay to monitor cytotoxicity in HepG2 cells - 24 hour (AID 1224878); note: nearly all actives have a fitted effect of over 45% in size
Summary of the method: as §6

Row | SMILES | Potency [1] | Potency [2] | outcome [3] | Potency [4] | outcome [5] | Potency [6] | Potency [7] | outcome [8] | Potency [9] | Potency [10] | outcome [11] | Potency [12] | Potency [13] | Potency [14] | outcome [15] | Potency [16] | Potency [17] | max response [12] | Potency [18]
1 | COc1cc2c(c(OC)c1OC)-c1ccc(OC)c(=O)cc1[C@@H](NC(C)=O)CC2 | 48.4 µM (active) and inactive | inactive | inactive | inactive | inactive | 24.3 nM (active) | inactive | inactive | 34.3 µM (active) and inactive | inactive | inactive | 21.6 nM (active) | inactive | inactive | inactive | 54.3 µM (active) and inactive | inactive |  | 
2 | CC(C)(C)NCC(O)c1ccc(O)c(CO)c1 (centres undefined) | inactive | inactive | inactive | inactive | inactive | inactive | inactive | inactive | inactive | inactive | inactive |  | inactive | inactive | inactive | inactive | inactive | 9.56% (inactive) and 4.37% (inactive) | inactive
3 | NC(=O)c1ccc([N+](=O)[O-])cc1Cl | inactive | inactive | inactive | inactive | inactive | inactive | inactive | inactive | inactive | inactive | inactive |  | inactive | inactive | inactive | inactive | inactive | -1.29% (inactive) and 1.15% (inactive) | inactive
4 | C[C@]12C=CC(=O)C=C1CC[C@@H]1[C@@H]2C(=O)C[C@@]2(C)[C@H]1CC[C@]2(O)C(=O)CO | inactive | inactive | inactive | inactive | inactive | inactive | inactive | inactive | inactive | inactive | inactive |  | inactive | inactive | inactive | inactive | inactive | -10.3% (inactive) and 0.237% (inactive) and 8.61% (inactive) | 
5 | COc1cc(O)c(C(=O)c2ccccc2)cc1S(=O)(=O)O | inactive | inactive | inactive | inactive | inactive | inactive | inactive | inactive | inactive | inactive | inactive |  | inactive | inactive | inactive | inactive | inactive | 0.237% (inactive) and 12.7% (inactive) and -17.6% (inactive) | 
6 | CCCCCCCCCCCCCCCCCC(=O)OCC(O)CO (centres undefined) | inactive | inactive | inactive | inactive | inactive | inactive | inactive | inactive | inactive | inactive | inactive |  | inactive | inactive | inactive | inactive | inactive | 10.4% (inactive) and 6.82% (inactive) and 1.48% (inactive) | 
